# Bioassay records as filed in PubChem BioAssay.
# Six1-Eya2 blk = inhibitors of human Six1/Eya2 interaction; AlphaScreen GST-Six1/His-Eya2 binding, biochemical; stronger effect = lower value; AID 651725; 360,000 tested, 0.56% active; activity change, % (test concentration not listed); in the data active means activity change below about -65%; inconclusive means mostly about -30% to -63%; further: on the % scale 0 is the no-effect control and ±100 the full control effect
#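 Six1/Eya2 binding was read as AlphaScreen signal after compounds were pinned into GST-Six1 plus His-tagged Eya2 (5X stock 250/500 nM) in pH 8.0 Tris/NaCl/TCEP buffer, beads added, then incubated 1 h, 37 C, dark.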
# G9a block = G9a (human) methyltransferase inhibition; G9a H3K9 monomethylation, AlphaScreen, 2 h; 350,000 tested, 8.8% active; Potency, µM (highest dose often 102 µM), inactives show top-dose activity, negative = inhibition, hits mostly inhibitors; further: potency means the concentration at half of the fitted maximal effect; on the % scale 0 is the no-effect control and ±100 the full control effect; nearly all actives have a fitted effect of over 75% in size
# Target sequence (Q96KQ7 913-1193 limits assumed): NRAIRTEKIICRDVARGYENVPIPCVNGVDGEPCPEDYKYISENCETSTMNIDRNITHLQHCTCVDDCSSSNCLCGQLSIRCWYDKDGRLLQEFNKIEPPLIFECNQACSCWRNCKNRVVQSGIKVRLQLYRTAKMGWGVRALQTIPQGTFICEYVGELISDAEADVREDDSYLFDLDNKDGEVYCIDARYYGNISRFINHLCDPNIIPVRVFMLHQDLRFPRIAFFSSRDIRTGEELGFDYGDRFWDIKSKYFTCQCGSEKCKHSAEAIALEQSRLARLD
#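 Signal arises when biotinylated H3K9 peptide, once monomethylated, bridges streptavidin donor and antibody-captured acceptor beads. Enzyme at 20 nM was preincubated 15 min with test compounds; peptide 500 nM and SAM 20 uM then reacted for 2 h.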
# CtBP-E1A blk = inhibitors of CtBP/E1A interaction; AlphaScreen GST-E1A/His-CtBP binding, 1536-well; stronger effect = lower value; activity change, % (concentration not given with the values); AID 651724; 340,000 tested, 0.49% active; in the data active means activity change below about -65%; inconclusive means mostly about -30% to -63%; further: on the % scale 0 is the no-effect control and ±100 the full control effect
#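 Steps: dispense buffer (Tris pH 8.0, NaCl 300 mM, TCEP 1 mM, BSA, Tween 20); add 5X protein mix (GST-E1A, His-CtBP, 125 nM each); pin 23 nL compound; 2 h at 37 °C, dark; add 5X beads (50 ug/mL); 1 h; read.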
# BAZ2B inh = BAZ2B (human) inhibition | Q9UIF8 | 360,000 tested, 4.4% active | Potency, µM (titrated, usually from 114 µM), inactives show at the top dose activity change, negative = inhibition, usual class: inhibitors | AlphaScreen BAZ2B-H3K14Ac peptide displacement; further: potency means the concentration at half of the fitted maximal effect; on the % scale 0 is the no-effect control and ±100 the full control effect; nearly all actives have a fitted effect of over 60% in size
#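 Complex of BAZ2B and biotin-H3K14Ac (50 nM apiece) forms over 30 min at RT, then faces library compounds up to 110 uM for another 30 min; AlphaScreen beads added, 20 min dark incubation, luminescence read.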
# JMJD2A Tudor = inhibitors of human JMJD2A Tudor domain | O75164 | AlphaScreen JMJD2A-Tudor / H3K4me3 peptide binding | Potency, µM (titrated, usually from 114 µM), for the others: at the top dose activity change, negative = inhibition, hits mostly inhibitors | 390,000 tested, 4.4% active | AID 504339; further: potency means the concentration at half of the fitted maximal effect; on the % scale 0 is the no-effect control and ±100 the full control effect; nearly all actives have a fitted effect of over 50% in size
# HP1b chromo inh = inhibitors of HP1-beta chromodomain binding to methylated histone tails | AlphaScreen HP1-beta / biotin-H3K9me3 peptide binding | Potency, µM (highest dose often 114 µM), for the others: at the top dose activity change, negative = inhibition, hits mostly inhibitors | 390,000 tested, 0.56% active | AID 540317; further: potency means the concentration at half of the fitted maximal effect; nearly all actives have a fitted effect of over 70% in size
# Target sequence (P83916 whole entry, looked up): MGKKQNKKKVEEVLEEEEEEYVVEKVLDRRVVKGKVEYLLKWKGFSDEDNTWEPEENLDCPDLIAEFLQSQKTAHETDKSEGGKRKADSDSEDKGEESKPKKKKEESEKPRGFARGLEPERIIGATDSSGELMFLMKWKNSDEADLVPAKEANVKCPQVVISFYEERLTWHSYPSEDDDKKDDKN
#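 HP1-beta protein (50 nM final) preincubated 30 min at room temperature with biotinylated H3(1-18)K9me3 peptide (50 nM) in PBS pH 7.4, 0.01% Tween-20, then compound added for 30 min. AlphaScreen streptavidin donor/nickel chelate acceptor beads (10 ug/mL final), 30 min dark, luminescence read.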
# * = called active by the depositor; ? = inconclusive; · = no result given; [ ] = another dose, or the depositor's remark. Most compounds without a hit are left out; they make up all but 10% or so of the library. Unless noted, the call rests on the fitted dose curve; in most records, active means well fitted inhibition curve with a large enough effect; inconclusive means small, poorly fitted or top-dose-only effect; inactive means no such curve, though single readings can be large or run the other way.
SMILES,Six1-Eya2 blk,G9a block,CtBP-E1A blk,BAZ2B inh,JMJD2A Tudor,HP1b chromo inh
COc1cc(C2c3[nH]c4ccccc4c3C[C@@H]3C(=O)N(Cc4ccco4)CC(=O)N23)cc(OC)c1OC (stereo partly drawn),-8,21%[2.33 µM],-3,-33%,?,?
CC1(c2nnnn2-c2ccc3c(c2)OCCO3)CCC(=O)N1CCc1ccccc1F (stereo not drawn),10,·,-5,·,·,·
Cc1ccc(NC(=O)N2CC3CCCN3c3ccccc32)cc1C (stereo not drawn),·,10µM*,·,25µM*,50µM*,?
CCCCc1cc2c(cc1NC(=O)CN1CCCCC1)OCCO2,7,?,-4,-10%,-22%,20%
COc1cc(CN2CCN(c3cccc(C)c3C)CC2)cc(Br)c1O,-24,?,-11,?,2µM*,?
Cc1ccc(Nc2n[nH]c(=S)s2)cc1C,-10,·,3,·,·,·
CCN(CCCNC(=O)c1cn(CC)c2ccc(S(=O)(=O)N(C)C)cc2c1=O)c1cccc(C)c1,-2,35µM*,2,?,?,-19%
NC(=O)C1CCN(c2ncnc3c2c(-c2ccccc2)cn3-c2ccccc2)CC1,-20,50µM*,-9,?,?,48%
COc1ccc(C(=O)NCCc2ccc(Cl)cc2)cc1S(=O)(=O)N1CCCCC1C (stereo not drawn),0,-20%[59 µM],·,1%,-21%,15%
O=S1(=O)c2ccccc2N(Cc2cccc(Cl)c2)c2ccccc21,·,-18%[59 µM],·,-36%,-16%,25%
Cc1ccc(CNC(=O)CCC2CCCN(C(=O)c3ccc4c(c3)OCO4)C2)o1 (stereo not drawn),8,50µM*,0,-15%,-7%,11%[57 µM]
CC(=O)c1ccc(NC(=O)C(C)OC(=O)/C=C/c2ccco2)cc1 (stereo not drawn),-4,·,-1,·,?,-13%
COc1ccc(CCNCC(O)Cn2c3ccccc3c3ccccc32)cc1OC (stereo not drawn),-23,?,0,?,-35%,-6%
CCC(C(=O)NC1CCCC1)N(C(=O)Cn1nnc(-c2ccc(C)o2)n1)c1ccc(OC)cc1 (stereo not drawn),0,6%,-12,3%,-11%,11%
O=C1N=C(N2CCN(Cc3ccccc3)CC2)S/C1=C/c1cccs1,-6,·,-3,-28%,-9%,-12%
Cc1ccc(S(=O)(=O)Nc2ccc(N3CCOCC3)cc2)cc1,0,79µM*,4,56µM*,-17%,17%
CCOC(=O)c1ccc(NC(=O)COc2coc(CN3CCc4ccccc43)cc2=O)cc1,-1,-37%,9,?,?,8%
CC(=O)Nc1ccc(C(=O)CSc2nnc(-c3ccc(O)cc3)n2CC2CCCO2)cc1 (stereo not drawn),1,20µM*,5,-28%,79µM*,-14%
Cc1nc(NC(=O)C23CC4CC(CC(C4)C2)C3)sc1Cc1ccc2c(c1)OCO2,10,35µM*,0,-36%,?,-2%
COc1ccc(OC(=O)/C=C/c2ccc([N+](=O)[O-])cc2)cc1,-20,6%[2.33 µM],-87*,-1%,-7%,19%
O=C(Nc1cc(Cl)ccc1Cl)N1CCCC1,-2,7%,16,6%,-17%,10%
NNc1nc(NCc2ccccc2)nc(N2CCOCC2)n1,-7,2%[59 µM],-5,79µM*,?,26%
CC(C)(C)n1nnnc1C(c1ccccc1)N1CCN(c2ncccn2)CC1 (stereo not drawn),2,·,-3,·,·,·
CCOc1ccc(N2CC(C(=O)Nc3ccc(OC)c(S(=O)(=O)N4CCCCC4)c3)CC2=O)cc1 (stereo not drawn),-8,79µM*,3,-36%,-30%,0%
O=C(NCc1ccc(F)cc1)c1cc(-c2ccc(Cl)cc2)n[nH]1,·,0%[59 µM],·,-4%,-12%,26%
SMILES,Six1-Eya2 blk,G9a block,CtBP-E1A blk,BAZ2B inh,JMJD2A Tudor,HP1b chromo inh
O=C(Cc1ccc(Cl)cc1)NNC(=O)c1cnccn1,-18,?,-14,6%,50µM*,9%
C/C(=N\Nc1ccc(S(=O)(=O)N2CCOCC2)cc1[N+](=O)[O-])C(C)C,?,?,-4,·,45µM*,?
COc1ccc2c(c1)NC(c1cccnc1)=NC(c1ccc(F)cc1)=N2,·,-18%[59 µM],·,-32%,-20%,17%
COc1ccc(S(=O)(=O)NCCc2nnc3ccc(SCC(=O)Nc4ccc(C(F)(F)F)cc4)nn23)cc1,·,4%[59 µM],·,-16%,-18%,22%
COc1ccc(NC(=S)N2CCC(N(C)CC3CCCO3)CC2)cc1Cl (stereo not drawn),3,-11%[59 µM],-5,8%,-7%,21%
O=C(Nc1ccccc1NC(=O)c1csnn1)c1csnn1,5,·,·,-10%,-9%,34%
COc1ccc(Br)cc1CNC(=O)c1cc(=O)[nH]c2ccc(S(=O)(=O)N3CCCCC3C)cc12 (stereo not drawn),·,6%[59 µM],·,0%,?,30%
Cc1ccc(CNC(=O)c2ccc3nc(SCc4ccc(F)cc4)[nH]c3c2)cc1,·,7.9µM*,·,40µM*,7.9µM*,?
COc1ccc(N2CCN(C(=O)CSc3nnc4c(C)cc5c(C)cc(C)cc5n34)CC2)cc1,?,?,-28,6%,?,-21%
NC(=O)c1ccc(NC(=O)CCCc2nc(-c3ccccc3Cl)no2)cc1,-10,50µM*,-13,-11%,-4%,19%
COC(=O)C1=C(NC(=O)C2CCCCC2)CCS1,-15,1.8µM*,2,?,?,-3%
N#C/C(=C(/O)CCCl)c1ccccn1,0,32µM*,·,?,?,31%
COc1ccc(C2=Nn3c(nnc3-c3cc(OC)ccc3OC)SC2)c(OC)c1,·,·,·,·,79µM*,·
CCOC(=O)Nc1ccc2c(c1)Nc1ccccc1S2,?,8.9µM*,?,28µM*,40µM*,-42%
Cc1cccc(-c2nc(CSc3nncn4c3cc3oc(C)cc34)c(C)o2)c1,·,-4%[59 µM],·,-29%,-19%,40%
O=S(=O)(Nc1nccs1)c1ccc(NCc2cc(Br)cc(Br)c2O)cc1,-90*,-44%,·,?,?,-13%
c1ccc2c(NCCCN3CCOCC3)c3ccccc3nc2c1,·,50µM*,·,-15%,·,·
CCOC(=O)c1[nH]c2c(c1C)C(=O)CC(c1ccco1)C2 (stereo not drawn),-12,?,11,45µM*,56µM*,-15%
CC1(Cc2ccccc2OC(F)(F)F)C(=O)Nc2ccc(-c3ccsc3)cc21 (stereo not drawn),-4,·,2,·,·,·
